For 27 molecules, outcome and AC50 results are on record in PubChem BioAssay (EPA / NIEHS).

What is called AC50 is the midpoint of the concentration-response curve, whichever way the signal moves.

Structures are written as SMILES. Inconclusive results are not listed. Active and inactive are the calls of the source. Rule for the calls, unless noted: active = hit-call score of the fitted dose curve at least 0.9, where 1 is the maximum; inconclusive = response in the unintended direction; inactive = score below 0.9.

Assay [1] addresses Estrogen receptor (Homo sapiens) (UniProt P03372). Description: OT_ERa_GFPERaERE_0120: Odyssey Thera (OT) 2-hour HeLa Transcription Induction Assay for Estrogen Receptor (AID 2283382). The method, boiled down: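 Cells (human cervical HeLa) receive compound, incubate 2 hours, then are imaged for fluorescent reporter induction. Images are quantified by high content analysis, and activity is fitted as gain of signal against DMSO.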

Assay [2] has as its target Bile acid receptor (Homo sapiens) (UniProt Q96RI1). The assay can be described thus: OT_FXR_FXRSRC1_0480: Odyssey Thera (OT) 8-hour HEK293T Protein-Complementation Assay for Farnesoid X receptor/SRC-1 Co-activator (AID 2283383). In outline:
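PCA, HEK293T, 8 h compound exposure; FXR–SRC-1 binding reconstitutes split reporter; fluorescence intensity; positive-direction fit vs DMSO.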

Assay [3] has the same target. The assay can be described thus: OT_FXR_FXRSRC1_1440: Odyssey Thera (OT) 24-hour HEK293T Protein-Complementation Assay for Farnesoid X receptor/SRC-1 Co-activator (AID 2283384). In outline: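 Measures ligand-driven FXR–SRC-1 co-activator recruitment in HEK293T via fragment complementation, fluorescence intensity at 24 h. DMSO served as negative control and baseline for gain-of-signal fitting.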

Assay [4] addresses Retinoic acid receptor RXR-alpha (Homo sapiens) (UniProt P19793). The assay can be described thus: OT_NURR1_NURR1RXRa_0480: Odyssey Thera (OT) 8-hour HEK293T Protein Complementation Assay for Nurr1/retinoid X receptor (RXR) (AID 2283385). The method, boiled down: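 Interaction of bait and prey reconstitutes a functional reporter, whose fluorescence was measured in HEK293T cells dosed with compound for 8 hours. Signal gain relative to DMSO defined the single endpoint.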

The target is the same in assay [5]. The assay can be described thus: OT_NURR1_NURR1RXRa_1440: Odyssey Thera (OT) 24-hour HEK293T Protein Complementation Assay for Nurr1/retinoid X receptor (RXR) (AID 2283386). The method, boiled down: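 Steps: fragment-tagged Nurr1 and RXRα expressed in HEK293T; compounds added; after 24 h, complemented reporter quantified by fluorescence intensity; signal increase over DMSO fitted as the single endpoint.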

In assay [6] the target is Peroxisome proliferator-activated receptor gamma (Homo sapiens) (UniProt P37231). Description: OT_PPARg_PPARgSRC1_0480: Odyssey Thera (OT) 8-hour Protein-Complementation Assay for Peroxisome Proliferator-activated Receptor Gamma / SRC-1 Co-activator (AID 2283387).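 Note: nuclear to cytoplasmic split Venus YFP fluorescence ratio reporting PPARg SRC-1 interaction.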 In outline: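 Read-out: 488 nm N/C fluorescence ratio from complemented Venus YFP fragments, ≥350 cells per image, gain-of-signal fitted against DMSO baseline. Fusions of PPARg/SRC-1 with IFP1/IFP2 expressed transiently in HEK293T; compounds applied 8 h.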
Sequence of Peroxisome proliferator-activated receptor gamma (Homo sapiens) (P37231 whole entry, looked up, the tested form may be a part): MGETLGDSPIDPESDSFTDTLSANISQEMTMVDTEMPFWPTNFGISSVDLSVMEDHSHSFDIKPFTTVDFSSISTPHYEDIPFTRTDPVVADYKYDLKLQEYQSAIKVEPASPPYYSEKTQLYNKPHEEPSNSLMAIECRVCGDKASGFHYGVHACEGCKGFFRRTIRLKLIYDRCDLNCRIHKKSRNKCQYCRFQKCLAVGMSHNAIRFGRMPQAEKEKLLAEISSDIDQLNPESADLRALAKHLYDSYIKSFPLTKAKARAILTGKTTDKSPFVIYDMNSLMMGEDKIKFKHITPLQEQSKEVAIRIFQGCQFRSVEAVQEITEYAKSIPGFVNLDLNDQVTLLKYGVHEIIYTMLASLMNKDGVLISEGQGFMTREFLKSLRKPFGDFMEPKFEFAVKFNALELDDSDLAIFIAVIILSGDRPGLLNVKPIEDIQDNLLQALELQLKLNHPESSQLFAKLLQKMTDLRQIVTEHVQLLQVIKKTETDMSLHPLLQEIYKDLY

For assay [7] the target is unchanged. Description: OT_PPARg_PPARgSRC1_1440: Odyssey Thera (OT) 24-hour Protein-Complementation Assay for Peroxisome Proliferator-activated Receptor Gamma/ SRC-1 Co-activator (AID 2283388).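 Note: nuclear to cytoplasmic ratio of reconstituted Venus YFP fluorescence in fixed imaged cells.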 The method, boiled down: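 Readout: nuclear-to-cytoplasmic 488 nm fluorescence ratio, ≥350 cells per image, 8 images per well, after 24 h compound exposure of HEK293T expressing PPARg/SRC-1 split-YFP fusions. Activity fitted in positive direction against DMSO.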

Assay [8] is described as follows: CEETOX_H295R_11DCORT: CeeTox H295R High-throughput Steroidogenesis Assay for 11-Deoxycortisol (11DCORT) (AID 2283432; active = hit-call score of the fitted dose curve at least 0.9, where 1 is the maximum; inactive = score below 0.9;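 for AC50: human adrenal H295R cells prestimulated with 10 µM forskolin for 48 h; 11-deoxycortisol secreted into the medium measured by LC-MS/MS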). The conditions noted are these: actives raise or lower the signal. The method, boiled down:
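H295R cells; 10 uM forskolin prestim 48 h; compound in 0.1% DMSO 48 h; media extracted with MTBE; 11-deoxycortisol by LC-MS/MS, 7-point standard curve; gain/loss vs DMSO baseline; viability by MTT in same wells.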

The nature of assay [9]: CEETOX_H295R_OHPREG: CeeTox H295R High-throughput Steroidogenesis Assay for OH-Pregnenolone (OHPREG) (AID 2283434; active = hit-call score of the fitted dose curve at least 0.9, where 1 is the maximum; inactive = score below 0.9). The conditions noted are these: actives raise or lower the signal. The method, boiled down: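 Readout: HPLC-MS/MS of 17alpha-hydroxypregnenolone in medium after 48 h chemical exposure of H295R cells pretreated with forskolin. Values fitted bidirectionally relative to DMSO; chemicals reducing viability to 20–70% were retested after 10-fold dilution.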

Assay [10] can be described thus: CEETOX_H295R_OHPROG: CeeTox H295R High-throughput Steroidogenesis Assay for OH-Progesterone (OHPROG) (AID 2283435; active = hit-call score of the fitted dose curve at least 0.9, where 1 is the maximum; inactive = score below 0.9;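 note: human adrenal H295R cells primed 48 h with 10 µM forskolin; 17alpha-hydroxyprogesterone secreted into medium measured by HPLC-MS/MS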). The settings on record: actives raise or lower the signal. The method, boiled down: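 Steps: seed H295R cells and adhere overnight; stimulate with 10 uM forskolin for 48 h; replace with chemical-containing medium (0.1% DMSO) for 48 h; extract medium with MTBE; quantify 17alpha-hydroxyprogesterone by reverse-phase C18 HPLC-MS/MS against a 7-point curve.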

A short description of assay [11]: CEETOX_H295R_CORTISOL: CeeTox H295R High-throughput Steroidogenesis Assay for Cortisol (AID 2283438; active = hit-call score of the fitted dose curve at least 0.9, where 1 is the maximum; inactive = score below 0.9). The conditions noted are these: actives raise or lower the signal. The method, boiled down:
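Cortisol synthesis by H295R cells is measured 48 h after chemical dosing, following a 48 h stimulation with 10 uM forskolin. Hormone is extracted and quantified by HPLC-MS/MS, and activity is fitted bidirectionally against the DMSO control.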

Assay [12] can be described thus: CEETOX_H295R_DOC: CeeTox H295R High-throughput Steroidogenesis Assay for DOC (AID 2283439; active = hit-call score of the fitted dose curve at least 0.9, where 1 is the maximum; inactive = score below 0.9). The settings on record: actives raise or lower the signal. In outline:
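Steps: seed H295R, adhere overnight; 10 uM forskolin 48 h; replace with chemical medium (0.1% DMSO) 48 h; collect medium, MTBE extraction, HPLC-MS/MS for DOC. Viability then checked by MTT; cytotoxic chemicals diluted until viability ≥70%.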

Assay [13] is described as follows: CEETOX_H295R_ESTRADIOL: CeeTox H295R High-throughput Steroidogenesis Assay for Estradiol (AID 2283440; active = hit-call score of the fitted dose curve at least 0.9, where 1 is the maximum; inactive = score below 0.9;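 note: estradiol secreted into medium quantified by LC-MS/MS after dansyl derivatisation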). The settings on record: actives raise or lower the signal. The method, boiled down:
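H295R, 48 h forskolin (10 uM) prestim → 48 h compound, 0.1% DMSO final. Estradiol in medium: MTBE extraction, dansyl chloride derivatization, LC-MS/MS. Fit bidirectional vs DMSO baseline; MTT viability in same wells.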

Assay [14] can be described thus: CEETOX_H295R_ESTRONE: CeeTox H295R High-throughput Steroidogenesis Assay for Estrone (AID 2283441; active = hit-call score of the fitted dose curve at least 0.9, where 1 is the maximum; inactive = score below 0.9). The settings on record: actives raise or lower the signal. The method, boiled down:
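Estrone secreted into medium quantified by LC-MS/MS after dansyl chloride derivatization, following 48 h chemical exposure (0.1% DMSO final) of forskolin-prestimulated (10 uM, 48 h) H295R cells; gain or loss fitted against DMSO; MTT viability in same wells.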

Assay [15] in a line: CEETOX_H295R_PROG: CeeTox H295R High-throughput Steroidogenesis Assay for Progesterone (PROG) (AID 2283442; active = hit-call score of the fitted dose curve at least 0.9, where 1 is the maximum; inactive = score below 0.9;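 note: human H295R adrenal cells primed with 10 µM forskolin before dosing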). The settings on record: actives raise or lower the signal. The method, boiled down:
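Progesterone read-out: HPLC-MS/MS on MTBE extracts of conditioned medium after 48 h chemical exposure of forskolin-primed (10 uM, 48 h) H295R cells. Gain or loss of signal was fitted relative to DMSO baseline.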

Sequence of Bile acid receptor (Homo sapiens) (Q96RI1 whole entry, looked up): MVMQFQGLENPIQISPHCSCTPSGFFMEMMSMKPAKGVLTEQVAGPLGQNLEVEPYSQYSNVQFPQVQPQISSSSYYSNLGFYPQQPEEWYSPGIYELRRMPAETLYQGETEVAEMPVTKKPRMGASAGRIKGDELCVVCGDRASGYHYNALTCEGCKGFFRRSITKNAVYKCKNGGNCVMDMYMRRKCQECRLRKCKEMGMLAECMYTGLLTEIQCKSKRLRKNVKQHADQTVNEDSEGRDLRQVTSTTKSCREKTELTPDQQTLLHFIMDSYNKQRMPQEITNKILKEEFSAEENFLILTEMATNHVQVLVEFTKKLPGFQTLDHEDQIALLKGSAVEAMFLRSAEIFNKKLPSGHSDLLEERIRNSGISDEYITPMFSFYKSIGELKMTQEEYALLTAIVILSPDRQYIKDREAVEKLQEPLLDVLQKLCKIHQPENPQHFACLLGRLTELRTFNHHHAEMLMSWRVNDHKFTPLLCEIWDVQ
Sequence of Estrogen receptor (Homo sapiens) (P03372 whole entry, looked up): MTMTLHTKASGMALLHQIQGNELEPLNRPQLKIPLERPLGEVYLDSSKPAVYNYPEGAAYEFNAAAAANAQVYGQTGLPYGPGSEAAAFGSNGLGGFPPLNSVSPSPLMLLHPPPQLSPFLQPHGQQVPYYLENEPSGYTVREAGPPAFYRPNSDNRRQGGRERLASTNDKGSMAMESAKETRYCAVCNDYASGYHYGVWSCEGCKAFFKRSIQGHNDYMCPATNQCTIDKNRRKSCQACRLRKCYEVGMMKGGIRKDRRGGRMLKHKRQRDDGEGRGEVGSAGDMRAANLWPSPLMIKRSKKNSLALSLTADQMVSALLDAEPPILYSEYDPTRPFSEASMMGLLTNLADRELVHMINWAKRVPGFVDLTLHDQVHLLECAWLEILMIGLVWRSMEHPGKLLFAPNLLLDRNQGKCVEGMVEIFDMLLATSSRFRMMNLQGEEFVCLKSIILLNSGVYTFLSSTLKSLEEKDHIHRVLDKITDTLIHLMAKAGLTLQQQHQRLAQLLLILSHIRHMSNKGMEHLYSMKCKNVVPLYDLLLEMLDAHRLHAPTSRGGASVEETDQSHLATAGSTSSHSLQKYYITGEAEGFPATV
Sequence of Retinoic acid receptor RXR-alpha (Homo sapiens) (P19793 whole entry, looked up): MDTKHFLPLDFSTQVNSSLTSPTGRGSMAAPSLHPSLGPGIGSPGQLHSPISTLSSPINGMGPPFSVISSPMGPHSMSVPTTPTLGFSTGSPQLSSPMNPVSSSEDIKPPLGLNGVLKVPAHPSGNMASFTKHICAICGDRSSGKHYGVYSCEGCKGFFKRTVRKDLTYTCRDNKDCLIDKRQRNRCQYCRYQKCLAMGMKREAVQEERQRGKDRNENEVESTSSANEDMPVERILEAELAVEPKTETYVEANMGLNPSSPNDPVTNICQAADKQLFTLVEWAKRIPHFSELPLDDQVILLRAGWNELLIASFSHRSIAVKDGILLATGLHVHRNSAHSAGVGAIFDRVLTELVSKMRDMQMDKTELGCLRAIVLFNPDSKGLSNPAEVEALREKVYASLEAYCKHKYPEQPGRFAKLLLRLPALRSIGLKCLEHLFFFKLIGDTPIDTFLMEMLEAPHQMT

On to `CC1=CCC(C(C)(C)O)CC1` (configuration not stated), for which the molecule was classed as inactive in [1], in assay [2], in [3], in assay [4], in assay [5] and in [6]. Further, in assay [7], the result was inactive.
For the molecule `CC1COC(=O)O1` (configuration not stated), the molecule was classed as inactive in [1], in assay [2], in assay [3], in [4], in assay [5] and in assay [6]. Also, the outcome in [7] was inactive.
Turning to `COc1ccc(OC)cc1`, the molecule was called inactive in [1], in assay [4], in assay [5], in [6] and in assay [7].
Consider `COc1ccccc1O`, for which the result in assay [1], in assay [2], in assay [4], in [5], in [6] and in assay [7] was inactive.
Take `CCCCCCCCOS(=O)(=O)O`: the molecule was classed as inactive in assay [1], in assay [2], in [3], in assay [6] and in assay [7].
`CCO[Si](CC)(OCC)OCC`: the result in assay [1], in [4] and in [5] was inactive.
With `CCC(C)(C)C1CCC(OC)CC1` (configuration not stated), the outcome in assay [1], in assay [2], in [3], in assay [4], in [5] and in assay [6] was inactive. The molecule was classed as inactive in assay [7].
Consider `CCCCCC1CCC(=O)O1` (configuration not stated), for which the result in [1], in [2], in [4], in assay [5], in assay [6] and in assay [7] was inactive.
As for `CCCCCCCCCO`, the molecule was classed as inactive in assay [1], in assay [2], in assay [4], in assay [5], in assay [6] and in [7].
As to `COc1ccc2[nH]cc(CCNC(C)=O)c2c1`, the result in assay [1], in [2], in assay [3], in assay [5], in assay [6] and in assay [7] was inactive. Besides, the result in assay [9], in [11], in [12], in [13] and in assay [14] was inactive. In addition, the half-maximal activity concentration (AC50) is 44.5 µM (active) in assay [8], 3.07 µM (active) in assay [10] and 20 µM (active) in assay [15].
As for `CC(O)CN` (configuration not stated), the call in assay [1], in [4], in [5], in assay [6] and in assay [7] was inactive.
Turning to `c1ccc(OCCOc2ccccc2)cc1`, the result in assay [1], in assay [4], in assay [6], in [7], in assay [8] and in assay [9] was inactive. The molecule was classed as inactive in [11], in assay [12], in assay [13] and in assay [14]. Moreover, the AC50 is 36.9 µM (active) in assay [10] and 14.3 µM (active) in assay [15].
With `CCCCN(CCCC)CCCCCCN(CCCC)CCCC`, the result in assay [1], in [4], in assay [5], in [6] and in [7] was inactive.
Consider `CC(=O)Nc1cc(S(=O)(=O)O)cc2cc(S(=O)(=O)O)c(N=Nc3ccccc3)c(O)c12`, for which the result in [1], in [5], in assay [6] and in [7] was inactive. Moreover, the AC50 in [4] was 22.9 µM (active).
With `CCCCCCCCCCCCS`, the result in [1], in assay [6] and in assay [7] was inactive. The AC50 is 77.6 µM (active) in assay [4] and 93.7 µM (active) in [5].
Consider `CCNC(=S)NCC`, for which the outcome in assay [1], in [4], in assay [5], in assay [6] and in assay [7] was inactive.
For the molecule `c1ccc2scnc2c1`, the molecule was called inactive in [1], in [4], in assay [6] and in [7].
Turning to `COc1cc(OC)c2ccc(=O)oc2c1`, the outcome in assay [1], in [4], in assay [5], in assay [6] and in assay [7] was inactive.
Regarding `NC(N)=S`, the outcome in assay [1], in assay [4], in [5], in assay [6] and in [7] was inactive.
As for `O=C(O)C1=NN(c2ccc(S(=O)(=O)O)cc2)C(=O)C1`, the result in assay [1], in [4], in assay [5], in assay [6] and in assay [7] was inactive.
As for `CCCCOCCOCCOCCO`, the call in assay [1], in assay [4], in assay [6] and in [7] was inactive.
With `CCCCC(CC)COCCO` (configuration not stated), the outcome in assay [1], in assay [4], in assay [5], in assay [6] and in assay [7] was inactive.
As for `CCCO`, the molecule was called inactive in [1], in assay [4], in [5], in [6] and in assay [7].
On to `CN(C)C`, for which the molecule was classed as inactive in assay [1], in [4], in [6] and in assay [7].
Take `CCCCCCCCCCCCN1CCOCC1`: the call in [1], in assay [6], in assay [7], in assay [11], in assay [13] and in assay [14] was inactive. In addition, the AC50 in [4] was 73.6 µM (active); in [5], 80.4 µM (active); in assay [8], 0.559 µM (active); in assay [9], 0.645 µM (active); in assay [10], 1.86 µM (active); in assay [12] it was 0.549 µM (active). The AC50 in [15] is 0.304 µM (active).
Turning to `CCC(C)(C)C1CCC(=O)CC1`, the molecule was classed as inactive in assay [1], in [4], in assay [5], in [6] and in [7].
Regarding `CCCCCC1C(=O)CCC1CC(=O)OC` (configuration not stated), the outcome in assay [1], in assay [4], in [6] and in assay [7] was inactive.
